# Experimental data taken from paper PMC5540273 (PLoS ONE, 2017).
# Where two headings read alike, the source gives them in different places.
# Columns and labels:
# Conditions in all cases: n = 1
# MEK2 = test system: T1, MEK2
# T1 construct: gene MAP2K2
# MEK3 = test system: T2, MEK3
# T2 construct: gene MAP2K3
# MEK4 = test system: T3, MEK4
# T3 construct: gene MAP2K4
# MEK5 = test system: T4, MEK5
# T4 construct: gene MAP2K5
# MEK6 = test system: T5, MEK6
# T5 construct: gene MAP2K6
# MELK = test system: MELK
# MERTK = test system: MERTK
# MET = test system: MET
# MINK = test system: T6, MINK
# T6 construct: gene MINK1
# MKK7 = test system: MKK7
# [1] = concentration: 1 μM, replicates: in singlicate
# 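Also: KINOMEscan kinase panel screen.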
SMILES,%Inh (MEK2; [1]),%Inh (MEK3; [1]),%Inh (MEK4; [1]),%Inh (MEK5; [1]),%Inh (MEK6; [1]),%Inh (MELK; [1]),%Inh (MERTK; [1]),%Inh (MET; [1]),%Inh (MINK; [1]),%Inh (MKK7; [1]),%Inh (MEK2; 1 µM),%Inh (MEK3; 1 µM),%Inh (MEK4; 1 µM),%Inh (MEK5; 1 µM),%Inh (MEK6; 1 µM),%Inh (MELK; 1 µM),%Inh (MERTK; 1 µM),%Inh (MET; 1 µM),%Inh (MINK; 1 µM),%Inh (MKK7; 1 µM)
Cn1ccc2ncnc(Oc3cccc(C(=O)Nc4ccccc4)c3)c21,23%,19%,30%,14%,0%,9%,0%,8%,12%,21%,,,,,,,,,,
Fc1cccc(COc2nnc(-c3ccc4c(c3)CCO4)o2)c1,4%,0%,0%,9%,0%,19%,0%,0%,1%,13%,,,,,,,,,,
Cn1cncc1-c1ccc2ncnc(Nc3ccc(OCc4ccccc4)cc3)c2c1 [GW320571],0%,0%,35%,93.7%,0%,15%,2%,11%,0%,15%,,,,,,,,,,
Cc1csc(-c2nc(Nc3ccncc3)c3ccccc3n2)n1 [GW869640],17%,38%,29%,47%,0%,24%,0%,30%,55%,10%,,,,,,,,,,
COc1ccc(Nc2nccc(-c3cccc(NC(=O)c4cc5cc(F)ccc5[nH]4)c3)n2)cc1 [GSK1229782],0%,22%,28%,96.1%,3%,10%,47%,0%,55%,21%,,,,,,,,,,
Cc1cccc(-c2nc(C)cc(Nc3ccncc3)n2)n1 [GSK257997],0%,0%,32%,8%,0%,0%,18%,0%,6%,0%,,,,,,,,,,
CC(C)(C)c1ccc(C(=O)Nc2cn3cc(Cl)ccc3n2)cc1,24%,0%,33%,38%,0%,1%,0%,0%,9%,0%,,,,,,,,,,
Cn1ccc2ncnc(Oc3ccc(NC(=O)Nc4ccccc4)cc3)c21,20%,20%,0%,39%,0%,16%,0%,28%,16%,20%,,,,,,,,,,
Cc1cccc(-c2cc(Nc3ccncc3)c3ccccc3n2)n1 [GSK223675],0%,0%,0%,0%,0%,0%,4%,0%,10%,5%,,,,,,,,,,
Fc1cc(Cl)ccc1Nc1ccnc2cc(-c3ccc(CN4CCCCC4)o3)ccc12 [GW560116],100%,0%,32%,83%,2%,9%,0%,0%,19%,0%,,,,,,,,,,
Cl.O=C(Nc1cccc(-c2nn3ncccc3c2-c2ccnc(Nc3cccnc3)n2)c1)c1c(F)cccc1F [GSK312879],9%,10%,40%,88%,0%,3%,12%,0%,0%,20%,,,,,,,,,,
CC(=O)Nc1nc2cnc(Nc3cc(NC(=O)c4cccc(CCC#N)c4)ccc3C)nc2s1,0%,3%,25%,2%,12%,0%,12%,7%,4%,0%,,,,,,,,,,
Cc1c(Cn2ccn3c(=O)cc(N4CCOCC4)nc23)cccc1C(F)(F)F [GSK2289044],0%,17%,9%,0%,0%,21%,15%,0%,1%,16%,,,,,,,,,,
CCn1c(-c2ccccn2)nc2cnccc21 [SB-736398],0%,0%,19%,12%,100%,22%,0%,15%,0%,0%,,,,,,,,,,
Cc1cccc(-c2nc(Nc3cccc(C(N)=O)c3)c3ccccc3n2)n1 [GW876019],27%,14%,0%,20%,0%,24%,11%,19%,5%,0%,,,,,,,,,,
O=C1NC(=O)C(N2CCc3ccccc32)=C1c1ccccc1Cl [SB-373598],0%,0%,9%,8%,0%,12%,27%,17%,4%,20%,,,,,,,,,,

SMILES,%Inh (MEK2; [1]),%Inh (MEK3; [1]),%Inh (MEK4; [1]),%Inh (MEK5; [1]),%Inh (MEK6; [1]),%Inh (MELK; [1]),%Inh (MERTK; [1]),%Inh (MET; [1]),%Inh (MINK; [1]),%Inh (MKK7; [1]),%Inh (MEK2; 1 µM),%Inh (MEK3; 1 µM),%Inh (MEK4; 1 µM),%Inh (MEK5; 1 µM),%Inh (MEK6; 1 µM),%Inh (MELK; 1 µM),%Inh (MERTK; 1 µM),%Inh (MET; 1 µM),%Inh (MINK; 1 µM),%Inh (MKK7; 1 µM)
O=C(Nc1n[nH]c2nc(-c3nccs3)c(Br)cc12)C1CC1 [SB-742251],0%,0%,13%,74%,0%,0%,12%,0%,20%,0%,,,,,,,,,,
O=C(Nc1ccccc1)Nc1cccc(Oc2ccc3nccn3n2)c1,0%,0%,0%,37%,0%,0%,4%,0%,13%,0%,,,,,,,,,,
CCn1c(-c2cccnc2O)nc2cnccc21 [SB-736715],0%,14%,0%,11%,0%,1%,26%,0%,0%,0%,,,,,,,,,,
Nc1ncnc2[nH]c(-c3ccccc3)nc12 [AH5015],0%,1%,13%,50%,0%,0%,0%,0%,4%,0%,,,,,,,,,,
COC(=O)c1c(-c2ccccc2)c2cc(OC)ccc2c(=O)n1Cc1ccccc1,0%,0%,18%,10%,21%,0%,3%,0%,0%,7%,,,,,,,,,,
Cn1ccc2ncnc(Oc3ccc(Nc4nc5ccccc5[nH]4)cc3)c21,0%,0%,0%,11%,0%,0%,8%,0%,0%,0%,,,,,,,,,,
Nc1nc(-c2nccs2)c(-c2ccnc3ccccc23)s1 [GW693542],0%,0%,36%,45%,0%,56%,22%,2%,51%,0%,,,,,,,,,,
Cc1c(O)cccc1Nc1ccnc2ccc(C(F)(F)F)cc12.Cl [GW466413],0%,0%,19%,35%,0%,11%,0%,0%,2%,0%,,,,,,,,,,
COc1cc2ncn(-c3cc(OCC4CCCO4)c(C(N)=O)s3)c2cc1OC (centres unmarked) [GSK204607],9%,0%,5%,99.3%,0%,0%,10%,0%,27%,0%,,,,,,,,,,
Cc1ccc(NC(=O)Nc2cccc(Cl)c2)cc1-c1ccc(C(=O)Nc2ccncc2)cc1 [GSK1398468],0%,0%,38%,11%,0%,0%,0%,0%,14%,30%,,,,,,,,,,
Clc1cc(Cl)cc(Nc2ccnc(Nc3cc(Cl)cc(Cl)c3)n2)c1 [GSK175726],0%,0%,0%,49%,3%,8%,0%,0%,18%,13%,,,,,,,,,,
Cc1ccc(NC(=O)Nc2cccc(C(F)(F)F)c2)cc1 [GSK955403],,,,,,,,,,,3%,15%,0%,0%,26%,15%,29%,0%,0%,0%
COc1cc2ncnc(Nc3ccc4nc(-c5ccccc5)[nH]c4c3)c2cc1OC.Cl [GW282450],0%,3%,21%,90%,0%,7%,0%,0%,1%,0%,,,,,,,,,,
NC(=O)c1nnc2ccccc2c1N,47%,46%,17%,34%,0%,9%,0%,16%,38%,0%,,,,,,,,,,
COc1cc(Nc2nccc(N3CCC(NC(=O)Nc4cc(C)ccc4C)C3)n2)cc(OC)c1OC (centres unmarked) [GSK1379762],0%,0%,7%,99.8%,0%,5%,51%,42%,0%,0%,,,,,,,,,,
CS(=O)(=O)c1ccc(-c2c(-c3ncn[nH]3)sc(N3CCOCC3)c2C#N)cc1,0%,0%,0%,16%,0%,5%,0%,0%,21%,10%,,,,,,,,,,
